High-throughput results as filed in PubChem BioAssay.
In the library only some 10% were active in any assay of this set; here they are far more common.
ALOX12 inhib = qHTS Assay for Inhibitors of 12-hLO (12-human lipoxygenase); Potency, µM (doses to about 57.1 µM), for inactives: top-dose activity change, negative = inhibition, usual class: inhibitors; Polyunsaturated fatty acid lipoxygenase ALOX12 (Homo sapiens), P18054; purified 12-hLO, xylenol orange hydroperoxide absorbance; 150,000 compounds, 0.12% hits; AID 1452, 2008; further: potency means the concentration at half of the fitted maximal effect; nearly all actives have a fitted effect of over 55% in size
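Purified human 12hLO (150 nM final) was preincubated with compounds for 15 min at room temperature in 25 mM Hepes pH 7.0, 0.01% Triton X-100, then reacted with 40 uM arachidonic acid for 30 min. Hydroperoxide was detected with ferrous iron/xylenol orange.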
ALDH1A1 inh = qHTS Assay for Inhibitors of Aldehyde Dehydrogenase 1 (ALDH1A1); Purified ALDH1A1, NADH fluorescence, propionaldehyde substrate; Aldehyde dehydrogenase 1A1 (Homo sapiens), P00352; AID 1030, 2008; Potency, µM (titrated, usually from 75.3 µM), for the others: at the highest dose activity, negative = inhibition, most hits filed as inhibitors; 220,000 compounds, 7.3% hits; active means well fitted inhibition curve with a large enough effect, not every such curve was filed as active; inconclusive means small, poorly fitted or top-dose-only effect, or another doubt; inactive means no such curve, though single readings can be large or run the other way;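 further: potency means the concentration at half of the fitted maximal effect; plate controls were no enzyme wells and a reference inhibitor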
GLA inh pH 4.5 = qHTS Assay for Inhibitors of Human alpha-Galactosidase at pH 4.5; Alpha-galactosidase A (Homo sapiens), P06280; purified enzyme, 4-MU-alpha-Gal fluorescence, pH 4.5; activity change, negative = inhibition, % at 105 µM; 230,000 tested, under 10 active;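 further: 0% = full activity with enzyme and -100% = basal without enzyme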
Target sequence (P06280 whole entry, looked up): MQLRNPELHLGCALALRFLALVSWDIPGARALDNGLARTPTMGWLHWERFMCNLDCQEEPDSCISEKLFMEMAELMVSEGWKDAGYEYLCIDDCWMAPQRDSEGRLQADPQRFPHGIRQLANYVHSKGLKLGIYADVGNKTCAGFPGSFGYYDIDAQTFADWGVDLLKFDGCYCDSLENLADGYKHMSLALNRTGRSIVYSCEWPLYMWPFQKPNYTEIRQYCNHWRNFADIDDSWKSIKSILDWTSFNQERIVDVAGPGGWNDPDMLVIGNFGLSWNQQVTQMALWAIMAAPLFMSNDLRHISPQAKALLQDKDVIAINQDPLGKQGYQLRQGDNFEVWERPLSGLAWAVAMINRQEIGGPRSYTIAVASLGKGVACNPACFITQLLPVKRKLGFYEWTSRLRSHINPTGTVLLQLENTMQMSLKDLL
HPGD inh = qHTS Assay for Inhibitors of HPGD (15-Hydroxyprostaglandin Dehydrogenase) | 15-hydroxyprostaglandin dehydrogenase [NAD(+)] (Homo sapiens), P15428 | purified HPGD, NADH fluorescence kinetic, PGE2 substrate | Potency, µM, without a hit: at the top dose activity change, negative = inhibition, most hits filed as inhibitors | AID 894, 2007 | 150,000 compounds, 4.3% hits; active means well fitted inhibition curve with a large enough effect, not every such curve was filed as active; inconclusive means small, poorly fitted or top-dose-only effect, or another doubt; inactive means no such curve, though single readings can be large or run the other way; further: potency means the concentration at half of the fitted maximal effect
Target sequence (P15428 whole entry, looked up): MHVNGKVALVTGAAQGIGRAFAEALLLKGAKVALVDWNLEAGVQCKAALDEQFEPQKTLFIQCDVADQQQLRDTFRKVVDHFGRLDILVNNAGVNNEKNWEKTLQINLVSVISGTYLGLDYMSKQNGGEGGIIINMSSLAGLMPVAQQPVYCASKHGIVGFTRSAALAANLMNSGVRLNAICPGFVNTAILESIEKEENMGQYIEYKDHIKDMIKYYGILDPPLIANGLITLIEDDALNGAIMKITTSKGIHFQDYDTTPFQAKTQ
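20 nM HPGD preincubated 15 min at room temperature with compound in 50 mM Tris-HCl pH 8, 0.01% Tween 20. Started with 1 mM NAD+ and 30 uM prostaglandin E2; NADH fluorescence (360/450 nm) read 5 times over 30-s intervals, last minus first.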
PNC inhibitor = High Content Assay for Compounds that inhibit the Assembly of the Perinucleolar Compartment | PC3M PTB-GFP, PNC prevalence imaging, 16 h; stronger effect = lower value | activity change (PNC), negative = inhibition, % at 10 µM | 140,000 compounds, 3.1% hits | AID 2417, 2010;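 active means readout at or below -70, meaning at least 70% loss of cells showing the perinucleolar compartment, a nuclear body marking cancer cells; inconclusive means readout between -30 and a set limit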;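 further: plate controls were DMSO wells for no effect and camptothecin positive control wells for full effect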
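Compounds are pinned in duplicate onto adhered PC3M cells stably expressing GFP-tagged PTB and incubated 16 h at 37 C. Cells are then fixed, nuclei stained with Hoechst, and PNC-positive cells counted.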
aGal spleen mod = qHTS Assay for Inhibitors and Activators of Human alpha-Galactosidase From Spleen Homogenate | human spleen homogenate, 4MU-alpha-Gal fluorescence, 40 min | Potency, µM (series often up to 80 µM), without a hit: at the highest dose activity change, negative = inhibition, actives largely listed as inhibitors | 240,000 compounds, 0.008% hits;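 further: potency means the concentration at half of the fitted maximal effect; 0% = enzyme with vehicle and -100% = no enzyme basal signal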
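Human spleen homogenate (1 ug) was the enzyme source, with 4-methylumbelliferyl-alpha-D-galactopyranoside (1 mM final) in pH 5.0 citrate buffer with 0.01% Tween-20. Compounds were titrated; after 40 min at 37C, NaOH/glycine stop, 4-MU fluorescence read; AC50 from Hill fits.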
The depositor's hits bear a star; [ ] = another dose, or the depositor's remark. Unless noted, the call rests on the fitted dose curve; in most records, active means well fitted curve in the direction sought with a large enough effect; inconclusive means small, poorly fitted or top-dose-only effect, or another doubt; inactive means no such curve, though single readings can be large; an effect the other way counts as inactive or inconclusive. Unless noted, on the % scale 0 is the no-effect control and ±100 the full control effect.

COc1ccc(NS(=O)(=O)c2ccc3nc(COc4ccc(Cl)c(C)c4)[nH]c3c2)cc1 was read as ALOX12 inhib -13%, ALDH1A1 inh -13%, GLA inh pH 4.5 -3, PNC inhibitor -106* and aGal spleen mod -7%.
Screening O=C(CO)[C@@H](O)C(O)[C@@H](O)CO (stereo partly drawn) returned aGal spleen mod 6%.
Screening Cc1ccc(-c2csc3ncnc(Sc4nnc(CN5CCCCCC5=O)o4)c23)cc1 returned ALOX12 inhib -14%, ALDH1A1 inh 7.9µM*, GLA inh pH 4.5 1, HPGD inh -27%, PNC inhibitor inconclusive and aGal spleen mod -2%.
Screening COc1ccc(-n2c3c(c(=O)[nH]c2=O)C(NC(=O)c2ccncc2)(C(F)(F)F)C(=O)N3)cc1 (stereo not drawn) returned ALDH1A1 inh 8%, GLA inh pH 4.5 -4 and aGal spleen mod -5%.
CCOC(=O)C1=C(NC(=S)NC(=O)c2ccccc2)c2ccccc2CC1(C)CC (stereo not drawn) was read as ALOX12 inhib inconclusive, ALDH1A1 inh 13µM*, GLA inh pH 4.5 -8, HPGD inh -5%, PNC inhibitor inconclusive and aGal spleen mod 3%.
For CN(C)S(=O)(=O)c1cccc(C(=O)NCc2ccco2)c1 the results were ALOX12 inhib 0%, ALDH1A1 inh inconclusive, GLA inh pH 4.5 1, HPGD inh -1%, PNC inhibitor -20 and aGal spleen mod 4%.
`CCC(C)c1ccc(O)c(N)c1` (stereo not drawn) gave ALOX12 inhib -27%, ALDH1A1 inh 25µM*, GLA inh pH 4.5 5, HPGD inh inconclusive, PNC inhibitor -30 and aGal spleen mod 13%.
Screening CCN(CC)C(=O)c1ccc2nc(-c3ccccc3)c(-c3ccccc3)nc2c1 returned ALOX12 inhib -2%, ALDH1A1 inh inconclusive, GLA inh pH 4.5 0, HPGD inh inconclusive, PNC inhibitor inconclusive and aGal spleen mod 5%.
`CN1CCc2nc(N)nc(-c3nc(N)nc4c3CN(C)CC4)c2C1` gave ALOX12 inhib 0%[11.4 µM], ALDH1A1 inh 3%[13.5 µM] and HPGD inh -1%.
`Cc1ccc(C(NC(=O)N2CCCCC2)=C(Cl)Cl)cc1F` gave ALOX12 inhib 0%, ALDH1A1 inh 0.11µM*, GLA inh pH 4.5 -1, HPGD inh -14%, PNC inhibitor -6 and aGal spleen mod 0%.
For COc1ccc(NC(=O)C(c2ccccc2)c2ccccc2)cn1 the results were ALDH1A1 inh inconclusive, GLA inh pH 4.5 -4 and aGal spleen mod -3%.
CC1CC(C)CN(C(=O)CNS(=O)(=O)c2ccc(Br)s2)C1 (stereo not drawn) was read as ALOX12 inhib -6%, ALDH1A1 inh -2%, GLA inh pH 4.5 -18, HPGD inh -6%, PNC inhibitor 62 and aGal spleen mod -8%.
`c1cc2c(cc1C1CCCCC1)c1c3n2CCN[C@H]3CCC1` gave ALOX12 inhib -3%, ALDH1A1 inh inconclusive, GLA inh pH 4.5 inconclusive, HPGD inh -6% and aGal spleen mod 6%.
Cn1c(=O)n(Cc2ccccc2F)c(=O)c2c1nc1n2CCN1Cc1ccco1 was read as ALDH1A1 inh 7.9µM*, GLA inh pH 4.5 4 and aGal spleen mod 5%.
`COC(=O)C1(C)C=CC2(CCCCC2)N1C(=O)c1ccccc1` (stereo not drawn) gave ALOX12 inhib 2%, ALDH1A1 inh 4%, GLA inh pH 4.5 5, HPGD inh -9% and aGal spleen mod 4%.
Screening COc1ccc(-c2cc(-c3n[nH]c(=S)n3-c3cc(OC)ccc3OC)[nH]n2)cc1 returned ALOX12 inhib -7%, ALDH1A1 inh 20µM*, GLA inh pH 4.5 -19, HPGD inh inconclusive, PNC inhibitor 4 and aGal spleen mod -3%.
`CC(C)(C)N1C(=O)[C@@H]2[C@H]3C(=CC[C@H]2C1=O)C(=O)[C@H]1O[C@H]1[C@H]3O` gave ALDH1A1 inh inconclusive and aGal spleen mod 2%[17.5 µM].
For CC(=O)Nc1ccc(S(=O)(=O)Oc2ccc(C(=S)N3CCC(O)CC3)cc2)cc1 the results were ALOX12 inhib -3%, ALDH1A1 inh 4%, GLA inh pH 4.5 4, HPGD inh 32µM*, PNC inhibitor 23 and aGal spleen mod -6%.
Screening CCCCN1C(=O)C(O)(CC(=O)c2ccccc2OC)c2ccccc21 (stereo not drawn) returned ALOX12 inhib 1%, ALDH1A1 inh 8.9µM*, GLA inh pH 4.5 -3, HPGD inh -6%, PNC inhibitor -5 and aGal spleen mod -6%.
Screening Cc1ccc(S(=O)(=O)OC[C@@H]2CN3[C@H](c4ccc(Br)cc4)[C@H](C)CC[C@H]3C(=O)O2)cc1 returned ALDH1A1 inh inconclusive and aGal spleen mod 3%[17.5 µM].
Screening CCOC(=O)/C(=N\Nc1ccccc1)S(=O)(=O)c1ccccc1 returned ALOX12 inhib -3%, ALDH1A1 inh 16µM*, GLA inh pH 4.5 -8, HPGD inh 14µM*, PNC inhibitor inconclusive and aGal spleen mod 6%.
`CCCn1c(CN2CCCCC2C)nc2c1c(=O)n(C)c(=O)n2C` (stereo not drawn) gave ALOX12 inhib 0%, ALDH1A1 inh 6%, GLA inh pH 4.5 -5, HPGD inh -2%, PNC inhibitor -95* and aGal spleen mod -6%.
COc1ccccc1Nc1nc(N)nc(CN2CCC(C)CC2)n1 was read as ALDH1A1 inh 8%, GLA inh pH 4.5 6 and aGal spleen mod 1%.
Screening CCOC(=O)c1sc(N)c(C(=O)Nc2ccccc2)c1C returned ALDH1A1 inh 11µM*, GLA inh pH 4.5 -9 and aGal spleen mod -6%.
